From PubChem BioAssay
Most compounds without a hit are left out; they make up all but 7.1% or so of the library.
ELG1 DNA repair – qHTS screen for small molecules that inhibit ELG1-dependent DNA repair in human embryonic kidney (HEK293T) cells expressing luciferase-tagged ELG1 | 330,000 tested, 2.3% active | Potency, µM (series often up to 46.1 µM), inactives show at the top dose activity change, negative = inhibition, most hits filed as inhibitors | HEK293T ELG1-luciferase reporter, luminescence, 16 h; DNA damage induced by 5-fluorouridine; also: % is scaled to controls: 0 for no effect and ±100 for the full control effect; nearly all actives have a fitted effect of over 55% in size
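Cells (2,000 per well) received 5-fluorouridine plus test compound or DMSO and were incubated 16 hr at 37 °C, 5% CO2. Luciferase activity was read by luminescence 30 min after ONE-Glo addition; signal suppression marked inhibition of damage-induced ELG1 function.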
AT treatment – qHTS Assay for Identifying a Potential Treatment of Ataxia-Telangiectasia | F2112 A-T fibroblasts, KAP-1 phosphorylation AlphaLISA; neocarzinostatin DNA damage 30 min before lysis | Potency, µM (titrated, usually from 57.5 µM), inactives show top-dose activation, hits mostly activators | 320,000 tested, 0.19% active; also: % of control where 0% means no effect; nearly all actives have a fitted effect of over 45% in size
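hTERT-immortalized A-T patient fibroblasts (F2112), 500 cells/well in OPTI-MEM, 1% FBS, got compounds for 60 min, then NCS for 30 min at 37C. Lysates were then assayed for phospho-KAP-1 by AlphaLISA (anti-pKAP1 donor, anti-KAP1 acceptor beads), 6 hr at 25C.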
MCF10A rereplic – A quantitative high throughput screen for small molecules that induce DNA re-replication in MCF 10a normal breast cells. Potency, µM (doses to about 46.1 µM), without a hit: top-dose activity, positive = re-replication, actives largely listed as activators. MCF 10A DNA re-replication, Hoechst nuclear intensity, 48 h. 350,000 tested, 2.9% active; also: % of control where 0% means no effect; nearly all actives have a fitted effect of over 50% in size
ELG1 genotox – qHTS screen for small molecules that induce genotoxicity in human embryonic kidney (HEK293T) cells expressing luciferase-tagged ELG1; HEK293T ELG1-luciferase reporter, luminescence, 16 h; Potency, µM (highest dose often 46 µM), without a hit: at the top dose activity change, positive = activation, most hits filed as activators; 330,000 tested, 1.3% active; AID 504466, 2011; also: % of control where 0% means no effect; nearly all actives have a fitted effect of over 60% in size
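Genotoxic stress is detected as increased luminescence from luciferase-tagged ELG1 in HEK293T cells, measured with ONE-Glo after a 16 hr treatment at 37 °C.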
p53 reactivation – qHTS assay for re-activators of p53 using a Luc reporter | H1299 p53-A138V BP100-luciferase reporter, luminescence, 24 h | Potency, µM (doses to about 92.2 µM), inactives show at the highest dose activity change, positive = activation, most hits filed as activators | 320,000 tested, 0.063% active; also: % of control where 0% means no effect; nearly all actives have a fitted effect of over 45% in size
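H1299 (p53-null), stable ts p53-A138V + BP100-Luc; 1000 cells/well, Opti-MEM/10% FBS; cpd 4 pt, 1:5; 24 h, 37 deg C, 5% CO2; detection reagent 10 min RT; luminescence.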
SW480 rereplic – A quantitative high throughput screen for small molecules that induce DNA re-replication in SW480 colon adenocarcinoma cells. SW480 DNA re-replication, Hoechst DNA content imaging, 48 h. Potency, µM (top dose mostly 46.1 µM), for inactives: at the highest dose re-replication activation, actives largely listed as activators. 340,000 tested, 1.8% active. AID 624297, 2012; also: % of control where 0% means no effect; nearly all actives have a fitted effect of over 55% in size
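SW480 cells exposed to compounds for 48 hr at 37 C, 5% CO2, then Hoechst-stained 40 min. Nuclear DNA content imaged by fluorescence scanning (405 nm excitation, 500-530 nm emission); re-replication scored as increased high-intensity nuclei.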
* hit, by the source's call; ? = inconclusive; / = not tested or not shown; [ ] = another dose, or the depositor's remark. Calls follow the shape of the dose curve; as a rule, active = well fitted curve in the direction sought with a large enough effect; inconclusive = small, poorly fitted or top-dose-only effect, or another doubt; inactive = no such curve, though single readings can be large; an effect the other way counts as inactive or inconclusive. Potency is read from the fitted curve at half-maximal effect.

SMILES	ELG1 DNA repair	AT treatment	MCF10A rereplic	ELG1 genotox	p53 reactivation	SW480 rereplic
Cc1ccn2cc(CSc3ccccc3)nc2c1	?	-2%	3%	3.7µM*	?	-5%
Cc1nc(-c2ccc(F)cc2)c(CC(=O)N2CCN(S(=O)(=O)c3cccc([N+](=O)[O-])c3)CC2)s1	?	11%	0%	-8%	1%	?
O=C(Nc1cccc2ccccc12)c1cnccn1	?	0%	2%	21µM*	16%	-4%
COCCN(C(=O)COC(=O)c1ccc2[nH]c(C)c(C)c2c1)c1c(N)n(Cc2ccccc2)c(=O)[nH]c1=O	4%	3%	20%	-1%	-1%	?
Cc1ccc(C(=O)Nc2nnc(-c3ccco3)o2)cc1	?	-1%	27%	?	?	?
CN1CCN(Cc2c(O)ccc3cc(-c4ccccn4)c(=O)oc23)CC1	7%	8%	23µM*	2%	1%	9.2µM*
COc1cc([N+](=O)[O-])cc(/C=N/NC(=O)c2cc(C)nc3ccccc23)c1O	0%	4%	?	-10%	11%	?
NC(=O)c1ccsc1NC(=O)CSc1ccccc1F	?	5%	-3%	10µM*	?	-7%
Cc1csc(N(C(=O)c2cccc(S(=O)(=O)N(C)C)c2)c2ccccc2)n1	15µM*	17%	-4%	-20%	3%	-3%
C=CCOC(=O)C(C#N)c1nc2ccccc2nc1N1CCN(c2ccccc2OCC)CC1 (configuration not stated)	15µM*	-3%	13%	-5%	-9%	-3%
Cc1cccc(N2CCN(CC(=O)Nc3ccc(S(=O)(=O)N4CCOCC4)cc3)CC2)c1C	15µM*	8%	0%	-17%	-2%	19%
COc1ccccc1-c1cc(C(=O)N2CCOCC2)no1	?	0%	-11%	2.9µM*	?	-29%
CC(C)Oc1ccc(CNC(=O)CCC(=O)N2CCSc3ccccc32)cc1	2%	5%	2%	-7%	14%	-1%
CN1Cc2c(N3CCOCC3)nc3sc(C#N)c(N)c3c2CC1(C)C	?	7%	12%	2%	-4%	-11%
Cc1ccc(S(=O)(=O)CCC(=O)OCC(=O)c2c(N)n(CC(C)C)c(=O)n(C)c2=O)cc1	-9%	14%	5%	-5%	-34%	0%
COc1ccc(-c2nc(NC(=O)c3cc(C(C)(C)C)nn3C)sc2C)cc1	8.2µM*	-16%	15µM*	-9%	19%	16µM*
O=c1c2ccccc2c(C=Nc2cccc(O)c2)c(O)n1-c1ccc2c(c1)OCO2	-15%	7%	15µM*	7%	-33%	?
CC(C)Cn1c(N)c(C(=O)COC(=O)c2cc(F)cc(F)c2)c(=O)n(C)c1=O	18µM*	4%	15%	-8%	-3%	11%
Nc1c2c(nc3ccc(Br)cc13)N(c1ccccc1)CC2	18%	4%	15µM*	11%	29%	15µM*
CN1CCN(C(=S)SCC(=O)Nc2nc(-c3ccccc3)c(-c3ccccc3)o2)CC1	?	-6%	12µM*	0%	-32%	-108%
Cc1noc(C)c1COc1ccc(C(=O)NCc2cccs2)cc1	11%	2%	10%	11%	-12%	3%
Cc1cc2oc(=O)cc(CN3CCOCC3)c2c(C)c1Cl	14%	8%	1%	3%	2%	-2%
Cc1ccc(O)c(NC2=C(Cl)C(=O)N(Cc3ccccc3)C2=O)c1	7%	-2%	-1%	0%	-1%	12%
O=[N+]([O-])c1nn(-c2ccc3c(c2)OCCO3)n(O)c1=NC1CCN(Cc2ccccc2)CC1	?	-4%	15%	1%	16%	7.3µM*
CCOc1cc2c3c(c1)C1(C(=O)N3C(C)(C)CC2C)C(C#N)=C(N)N2C(=C1C#N)Nc1ccccc12 (configuration not stated)	-17%	6%	16µM*	-7%	-3%	2%
SMILES	ELG1 DNA repair	AT treatment	MCF10A rereplic	ELG1 genotox	p53 reactivation	SW480 rereplic
Cc1ccc(S(=O)(=O)/N=C(/NC(=S)Nc2ccccc2)c2ccccc2)cc1	?	3%	-3%	?	?	-4%
Cc1ccc(C(OCC(O)CNCc2ccc(F)cc2)c2ccccc2)cc1 (configuration not stated)	-22%	11%	2.6µM*	-1%	-3%	5.2µM*
Cn1c(-c2cccs2)nc2ccccc21	?	6%	-1%	8%	24%	-3%
COC(=O)c1ccc(Nc2nc(-c3ccncc3)nc3ccccc23)cc1	-1%	-7%	6%	-1%	-5%	-1%
O=S(=O)(c1cccc(-c2csc(-c3ccccc3)n2)c1)N1CCOCC1	-4%	5%	47%[0.0737 µM]	0%	10%	?
Cc1ccc(NC(=O)Nc2ccc3c(c2)OCO3)cc1F	?	3%	-1%	9.2µM*	?	21%
Fc1ccc(-c2nnc(-n3nnc4ccccc43)c3ccccc23)cc1	/	/	-183%[0.0737 µM]	/	/	1%
Cn1c(SCC(=O)NCC2CCCO2)ncc(C(=O)Nc2ccc(F)cc2)c1=O (configuration not stated)	?	6%	25%	?	?	2%
O=C(O)C1C2CCC(C2)C1C(=O)NCCC1=CCCCC1 (configuration not stated)	-4%	-2%	-4%	0%	-13%	0.52µM*
Cc1cccc(C(=O)Nc2nsc(N)n2)c1	0%	-5%	5%	-2%	16%	-2%
Brc1cc2c(cc1Br)OCCOCCOCCOCCO2	-9%	3%	?	-14%	0%	-4%
O=C(N/N=C/C(Br)=C\c1ccccc1)c1cccs1	?	-2%	98%	?	?	?
CC(=O)Nc1nc2ccc(S(=O)(=O)N3CCCC3)cc2s1	-13%	18%	1%	-8%	16%	15%
Cc1cccn2c(=O)c(C(=O)NC3CC(C)CC(C)(C)C3)c(O)nc12 (configuration not stated)	?	0%	?	-12%	5%	-2%
COc1ccc(C(=O)NC(=S)Nc2ccccc2N2CCCCC2)cc1[N+](=O)[O-]	-29%	-2%	?	-3%	4%	-2%
COC(=O)[C@@]1(Cc2ccccc2)[C@H]2C(=O)N(C)C(=O)[C@H]2[C@H]2CN=C(SCc3ccc(C#N)cc3)N21	9%	18%	-15%	3%	-1%	3.7µM*
